Experimental data from PubChem BioAssay.
Measured potencies and affinities stand elsewhere. Calls of active or inactive are those of the source. The limit is not given here; nearly all actives have IC50 up to about 0.91 µM.

Biological target: Calcium-dependent protein kinase 4 (Plasmodium falciparum (isolate 3D7)) (UniProt Q8IBS5)
Test: PfCDPK4 kinase inhibitors, biochemical, TCAMS library (AID 1159588)
Conditions: recombinant PfCDPK4, Kinase-Glo ATP depletion luminescence

Chain of Calcium-dependent protein kinase 4 (Plasmodium falciparum (isolate 3D7)) (Q8IBS5 whole entry, looked up): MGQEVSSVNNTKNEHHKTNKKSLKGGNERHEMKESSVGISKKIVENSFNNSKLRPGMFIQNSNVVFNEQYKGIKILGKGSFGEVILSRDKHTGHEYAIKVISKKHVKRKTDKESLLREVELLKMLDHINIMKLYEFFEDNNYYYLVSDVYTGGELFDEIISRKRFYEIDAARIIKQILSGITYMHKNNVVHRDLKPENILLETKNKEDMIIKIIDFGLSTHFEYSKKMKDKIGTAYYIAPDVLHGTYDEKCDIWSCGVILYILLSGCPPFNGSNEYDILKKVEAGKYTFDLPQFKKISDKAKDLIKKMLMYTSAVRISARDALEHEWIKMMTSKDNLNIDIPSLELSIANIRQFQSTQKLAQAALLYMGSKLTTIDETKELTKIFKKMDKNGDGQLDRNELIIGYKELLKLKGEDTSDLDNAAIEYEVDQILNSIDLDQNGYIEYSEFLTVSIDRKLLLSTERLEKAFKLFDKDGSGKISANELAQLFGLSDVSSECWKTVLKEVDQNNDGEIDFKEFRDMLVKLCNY

outcome, inactive:
O=C1COc2ccc3ccccc3c21
Cc1cccc2[nH]c(-c3cccc(-c4cccc(CNCC5CCCO5)c4)c3)nc12 (stereo unspecified)
CCCCCCN1CCC(CNCc2cccc([N+](=O)[O-])c2)CC1
O=C(NCCc1ccccc1)[C@H](Cc1ccccc1)Nc1ccnc(NCC2CCCCC2)n1
CCOC(=O)c1cn(CC)c2cc(N(C)CCc3ccc(OC)c(OC)c3)c(F)cc2c1=O
O=C(Nc1cccc(CN2CCCN(Cc3cccc(Cl)c3)CC2)c1)c1ccc(-c2ccccc2)cc1
C=CCC(C(=O)Nc1ccnc2ccc(OC)cc12)C1CCN(CCCCCCC)CC1 (stereo unspecified)
O=C(C=Cc1ccc(Cl)c(Cl)c1)NCCCCCN1CCC(CCNC(=O)c2ccc3c(c2)OCO3)CC1
COc1cc2ncnc(Nc3ccc4nc(Cc5ccccc5)[nH]c4c3)c2cc1OC
COc1ccc(-n2nc(C(=O)NCc3ccccc3OC)c3ccccc3c2=O)cc1
CCc1ccccc1OCCCON1C(N)=NC(N)=NC1(C)C
CC(C)c1cc2c(ccc3nc(N)nc(N)c32)[nH]1
Cc1cc(N2CCCCC2)nc2ccc(NC(=O)c3cncc(Br)c3)cc12
CC1CCN(CCNC(=O)c2ccc3c(=O)n(Cc4ccc(Cl)cc4)c(=S)[nH]c3c2)CC1
CCC[C@@H]([C@@H](CC(C)C)C(=O)N[C@H](C(=O)Nc1nccs1)C(C)(C)SCCNC(=O)OCC)N(O)C=O
COc1ccc(NC(=O)N2CCc3ccc(OCCN(C(C)C)C(C)C)cc32)cc1C(F)(F)F
